Sampled rows, rich in hits. Any-hit rate of the full collection: about 2.4%.
POLI inh – DNA polymerase iota (human) inhibition | Q9UNA4 | Pol iota fluorescent replication assay, 10 min | Potency, µM (highest dose often 115 µM), for inactives: at the highest dose activity, negative = inhibition, hits mostly inhibitors | hit rate 1% among 390,000 | AID 588590; note: potency is the fitted concentration of half-maximal effect
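Pol iota at 10 nM preincubated 15 min with compounds at room temperature; reaction started with fluorescent substrate, 50 nM final. Fluorescence read kinetically at 0 and 10 min; buffer-only wells as negative control.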
WRN helicase inh – inhibitors of human WRN helicase; Q14191; AID 651768; hit rate 0.46% among 360,000; WRN helicase unwinding, fluorescent forked duplex, kinetic; Potency, µM (titrated, usually from 114 µM), for inactives: at the top dose activity change, negative = inhibition, hits mostly inhibitors; note: potency is the fitted concentration of half-maximal effect; % is set by controls: 0 for no effect and ±100 for the full control effect; nearly all actives have a fitted effect of over 55% in size
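Screening of the MLSMR collection measured strand separation of a quenched forked DNA duplex (100 nM) by 20 nM WRN with 2 mM ATP, all final. Compounds were preincubated with enzyme 15 min at room temperature.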
Pol kappa inh-1 – DNA polymerase kappa (human) inhibition; AID 588579; purified Pol kappa, fluorescent DNA synthesis assay, 10 min; Potency, µM (top dose mostly 107 µM), for the others: at the top dose activity, negative = inhibition, actives largely listed as inhibitors; Q9UBT6; hit rate 0.53% among 400,000; note: potency is the fitted concentration of half-maximal effect; % is set by controls: 0 for no effect and ±100 for the full control effect
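Enzyme at 10 nM met test compounds for 15 min at room temperature. Substrate addition (50 nM final) began the reaction, which was monitored by fluorescence at 0 and 10 min.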
FEN1 inh – inhibitors of human flap endonuclease 1; Potency, µM (highest dose often 114 µM), for the others: top-dose activity change, negative = inhibition, hits mostly inhibitors; P39748; Recombinant FEN1 flap cleavage, fluorescence, 15 min; AID 588795; hit rate 0.35% among 390,000; note: potency is the fitted concentration of half-maximal effect; % is set by controls: 0 for no effect and ±100 for the full control effect; nearly all actives have a fitted effect of over 65% in size
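FEN1 at 10 nM, compound pretreatment for 15 min (room temperature), 50 nM final substrate to initiate; endpoint reads at 0 and 15 min; DMSO-only plates used as vehicle background.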
POLB inh – DNA polymerase beta (human) inhibition; Pol beta primer extension/strand displacement, fluorescence kinetic; Potency, µM (series often up to 114 µM), inactives show at the top dose activity change, negative = inhibition, most hits filed as inhibitors; hit rate 1.3% among 340,000; note: potency is the fitted concentration of half-maximal effect; % is set by controls: 0 for no effect and ±100 for the full control effect
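Pol beta (10 nM) and compounds were preincubated 15 min at room temperature, then 50 nM substrate (final) started primer extension/strand displacement. Reads were taken at 0 and 10 min; concentration-response data were fitted to a four-parameter Hill equation.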
Pol eta inh-1 – DNA polymerase eta (human) inhibition; Q9Y253; recombinant Pol eta, fluorescent DNA replication assay; Potency, µM (series often up to 114 µM), without a hit: at the highest dose activity change, negative = inhibition, usual class: inhibitors; hit rate 1.2% among 390,000; AID 588591; note: potency is the fitted concentration of half-maximal effect; % is set by controls: 0 for no effect and ±100 for the full control effect
Target sequence (Q9Y253 whole entry, looked up): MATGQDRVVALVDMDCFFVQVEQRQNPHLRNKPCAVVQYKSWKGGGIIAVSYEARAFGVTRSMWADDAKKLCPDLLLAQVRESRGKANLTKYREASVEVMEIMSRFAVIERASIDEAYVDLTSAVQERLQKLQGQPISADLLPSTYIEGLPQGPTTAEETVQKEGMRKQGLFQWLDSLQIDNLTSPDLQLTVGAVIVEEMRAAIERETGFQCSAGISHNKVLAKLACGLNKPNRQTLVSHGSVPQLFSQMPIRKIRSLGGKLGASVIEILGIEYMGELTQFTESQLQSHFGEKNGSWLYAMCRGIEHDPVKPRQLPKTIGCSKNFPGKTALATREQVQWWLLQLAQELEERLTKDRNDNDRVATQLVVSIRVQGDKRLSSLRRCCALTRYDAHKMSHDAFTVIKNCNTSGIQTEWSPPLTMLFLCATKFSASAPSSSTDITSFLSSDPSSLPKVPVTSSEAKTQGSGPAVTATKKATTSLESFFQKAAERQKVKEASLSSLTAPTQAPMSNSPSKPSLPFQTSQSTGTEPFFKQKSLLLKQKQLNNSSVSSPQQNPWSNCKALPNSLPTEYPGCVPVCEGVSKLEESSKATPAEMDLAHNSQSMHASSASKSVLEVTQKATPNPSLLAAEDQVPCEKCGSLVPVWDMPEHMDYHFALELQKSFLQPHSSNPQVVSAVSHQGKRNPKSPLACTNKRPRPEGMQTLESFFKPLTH
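Pol eta at 10 nM preincubated with compounds 15 min at room temperature; reaction started with fluorescent substrate (50 nM final) and read kinetically at 0 and 10 min.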
TbPGK inh – validation of Trypanosoma brucei phosphoglycerate kinase inhibitors; AID 686980; TbPGK coupled GAPDH assay, Kinase-Glo luminescence; Potency, µM (titrated, usually from 57.5 µM), inactives show at the top dose activity change, negative = inhibition, usual class: inhibitors; shares compounds with Pol kappa inh-1; hit rate 79% among 500; note: potency is the fitted concentration of half-maximal effect; % is set by controls: 0 for no effect and ±100 for the full control effect; nearly all actives have a fitted effect of over 65% in size
Pol iota confirm – Human Pol iota inhibitor confirmatory assay; Potency, µM, most hits filed as inhibitors; hit rate 77% among 1,500; shares compounds with Pol kappa inh-1; AID 720496; Pol iota primer extension, TAMRA/BHQ fluorescence; note: potency is the fitted concentration of half-maximal effect
GALK inh confirm – confirmation of human galactokinase (GALK) inhibitors. AID 2015. shares compounds with Pol eta inh-1. Potency, µM (series often up to 115 µM), for the others: at the highest dose activity, negative = inhibition, usual class: inhibitors. purified GALK, Kinase-Glo ATP depletion luminescence. hit rate 70% among 150
GALK redox cs – generates H2O2 by redox cycling, flagging GALK artifacts; hit rate 40% among 150; Phenol red-HRP H2O2 redox cycling, absorbance 600 nm; shares compounds with Pol eta inh-1; AID 2035; Potency, µM (highest dose often 115 µM), for inactives: at the top dose activity change, negative = H2O2 signal, hits mostly inhibitors
HEK293 tox – HEK-293 cytotoxicity, GALK inhibitor secondary. shares compounds with Pol eta inh-1. HEK-293 viability, ATP luminescence (CellTiter-Glo), 24/48 h. Potency, µM (top dose mostly 46.1 µM), for inactives: at the top dose activity change, negative = cytotoxicity, hits mostly inhibitors. hit rate 10% among 170; note: potency is the fitted concentration of half-maximal effect; % is set by controls: 0 for no effect and ±100 for the full control effect
Pol kappa inh-2 – confirmation of human DNA polymerase kappa inhibitors | shares compounds with Pol eta inh-1 | purified Pol-kappa, fluorescent strand-displacement substrate | Potency, µM, hits mostly inhibitors | hit rate 76% among 920; note: potency is the fitted concentration of half-maximal effect
Pol eta inh-2 – Pol eta (human) inhibition, cherry-pick confirmation | hit rate 64% among 2,600 | Pol eta primer extension, TAMRA/BHQ fluorescence, 10 min | AID 720502 | shares compounds with Pol eta inh-1 | Potency, µM, usual class: inhibitors; note: potency is the fitted concentration of half-maximal effect
Numbers without * were called inactive; ? = inconclusive; · = not tested or not shown; [ ] = dose if it differs, or a comment. Calls come from the whole dose curve; as a rule, active = well fitted curve in the direction sought with a large enough effect; inconclusive = small, poorly fitted or top-dose-only effect, or another doubt; inactive = no such curve, though single readings can be large; an effect the other way counts as inactive or inconclusive.

SMILES	POLI inh	WRN helicase inh	Pol kappa inh-1	FEN1 inh	POLB inh	Pol eta inh-1	Pol iota confirm	Pol eta inh-2	others
Cc1ccc(N=Nc2c(N)nn3c(N)c(C#N)c(C)nc23)cc1	?	-17%[11.6 µM]	79µM*	?	22µM*	?	42*	?
Nc1ccc(/C=C2\C=Cc3ccccc32)cc1	10%	·	-8%	-22%	·	·	·	·
c1cc2c(cc1C1=NNC(=NC3CC3)SC1)OCCO2	?	0%	-20%	14%	-10%	0%	·	·	TbPGK inh=9.2µM*
CCC(CO)Oc1cc(NCc2ccc(O)cc2)c2ncn(C(C)C)c2c1 (stereo unspecified)	3%	3%	-2%	-6%	·	-11%	·	·
O=S(=O)(N1CCN(c2nc(-c3cccs3)nc3ccccc23)CC1)C(F)(F)F	-8%	·	-5%	-22%	·	·	·	·
O=C(CSc1nnc(SCc2ccc(Cl)cc2)s1)N/N=C/c1c[nH]c2ccccc12	10µM*	?	?	?	8.9µM*	3.2µM*	8.4*	19*
CC1=NN(c2ccc(C(=O)O)c(N)c2)C(=O)C1	1.3µM*	-17%[57.1 µM]	89µM*	-35%	10µM*	22µM*	60*	34*
COc1ccc(NC(=O)Cn2nnc(C(=O)NCc3ccccc3)c2N)c(OC)c1	?	7%	2%[60.1 µM]	11%	?	10%	·	·
CCOc1cc(C(=O)N/N=C/C2CC=CCC2)cc(OCC)c1OCC (stereo unspecified)	10%	-27%[57.1 µM]	4%	9%	1%	-19%	·	·
COc1cc(C2C(C#N)=C(N)Oc3cc(O)ccc32)cc2c1OCO2 (stereo unspecified)	0%	-7%	-12%	-9%	15%	-7%	·	·
O=C(O)c1ccc(COc2ccccc2/C=C2/NC(=O)N(c3cccc(Cl)c3)C2=O)cc1	28µM*	?	40µM*	56µM*	25µM*	10µM*	34*	34*	Pol kappa inh-2=19*
O=C(NCCc1csc(-c2ccc(C(F)(F)F)cc2)n1)c1ccc(F)c(F)c1	?	·	-9%[60.1 µM]	-20%	-8%	-8%	·	·
C/C(N)=C(/C#N)C(=O)CSc1nnnn1-c1ccc(C)cc1	?	-9%	-32%	-19%	-28%	?	·	·
COc1ccc2c(c1)C(c1ccccc1C)CC(=O)O2 (stereo unspecified)	·	·	-23%	·	·	·	·	·
CCn1c(SC(C)C(=O)O)nc2sc3c(c2c1=O)CCC3 (stereo unspecified)	?	56µM*	25µM*	-19%	8.9µM*	3.5µM*	75*	24*
CCNc1ncc2nc(-c3cc(F)cc(F)c3)c(=O)n(C)c2n1	·	·	-3%[60.1 µM]	·	·	·	·	·
COc1ccc(-c2cn3c(n2)sc2cc(C(=O)NCCCN4CCN(C)CC4)ccc23)cc1	6%	·	-18%	17%	2%	?	·	·
O=C(O)c1cccc(-c2ccc(/C=C3/SC(=Nc4ccccc4)N(Cc4cccnc4)C3=O)o2)c1	?	?	?	?	?	7.1µM*	38*	43*	TbPGK inh=6.5µM*;Pol kappa inh-2=21*
O=C(O)c1cccc2c1C(=O)c1ccccc1-2	63%	-1%	-3%	-13%	9%	0%	·	·
Cc1ccc(S(=O)(=O)NCCSCc2ccco2)cc1	-8%	-2%	-5%	-4%	-10%	-5%	·	·
COCCCn1c2nc3ccccc3nc2c2c(=O)n(CC3CCCO3)cnc21 (stereo unspecified)	11%	8%	1%	-1%	40%	3%	·	·
O=C1c2ccccc2C(=O)C12OC2c1cccc2ccccc12 (stereo unspecified)	3.5µM*	-10%[57.1 µM]	-2%	-8%	10%	20µM*	?	38*	GALK inh confirm=17µM*;GALK redox cs=13µM*;HEK293 tox=-27%
O=C(COc1ccccc1-c1ccccc1)N/N=C/c1cccc2ccccc12	2%	-11%	-19%	-10%	?	-4%	·	·
O=C(NCc1cccc(CNC(=O)C(=O)NCc2ccco2)c1)C(=O)NCc1ccco1	?	?	-60%	-5%	22µM*	28µM*	67*	76*	Pol kappa inh-2=?
CCCCN(C)CCNC(=O)c1ccc(Cn2c(=O)[nH]c3cc(OC)c(OC)cc3c2=O)cc1	-12%	·	3%	-23%	31%	4%	·	·
SMILES	POLI inh	WRN helicase inh	Pol kappa inh-1	FEN1 inh	POLB inh	Pol eta inh-1	Pol iota confirm	Pol eta inh-2	others
O=C(Nc1nc2ccccc2[nH]1)c1ccccc1F	21%	-7%	3%	7%	19%	-17%	·	·	TbPGK inh=8.2µM*
Cc1ccc(S(=O)(=O)Nc2csc(C)c2C(=O)O)cc1	?	-25%	-44%	0%	8.9µM*	18µM*	67*	48*
CCOc1ccc(N2C(=O)c3[nH]nc(-c4ccc(OC)cc4)c3C2c2cccs2)cc1 (stereo unspecified)	?	·	-5%	3%	-4%	·	·	·
CCN(CC)CCOC(=O)c1ccc(NC(=O)c2nn(-c3ccc(C)cc3)c(=O)c3c2c2ccccc2n3C)cc1	?	·	-7%	4%	7.9µM*	79µM*	?	?	Pol kappa inh-2=?
O=C(O)c1cc(/C=C/C(=O)c2cc(F)ccc2O)c2c(c1)COCO2	14µM*	-25%[11.6 µM]	?	-28%	?	22µM*	67*	48*
O=C1C=C(Nc2cccc3cccnc23)c2ccccc2C1=O	18µM*	-18%[57.1 µM]	?	50µM*	?	50µM*	?	?
CCOC(=O)N1CCC(N2Cc3cccc(C(=O)NCc4ccccc4OC)c3C2=O)CC1	-15%	-4%	-8%	9%	14%	-2%	·	·
CCc1ccc(NC(=O)Cn2c(SCc3ccc(C)cc3)nc3ccncc32)cc1	?	·	-10%	7%	·	·	·	·

Assay outcomes (PubChem)
